In PubChem BioAssay (NCATS):
Results filed as inconclusive are left out. Active and inactive are the calls of the source. Calls follow the shape of the dose curve; as a rule, active = well fitted curve in the direction sought with a large enough effect; inconclusive = small, poorly fitted or top-dose-only effect, or another doubt; inactive = no such curve, though single readings can be large; an effect the other way counts as inactive or inconclusive.

Experiments:
CRL-7250 = normal cell line; experiment: Cytotoxic Profiling of Annotated Libraries Using Quantitative High-Throughput Screening (AID 1296008); details: Five cell lines viability, CellTiter-Glo ATP luminescence, 48-72 h; max response: hits give low values; also: nearly all actives have a fitted effect of over 60% in size; as to max response: % is scaled to controls: 0 for no effect and ±100 for the full control effect
In short: (§1)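 Cells exposed to compounds for 48 or 72 hr at 37 degrees Celsius. Viability read as ATP-coupled luminescence with CellTiter-Glo after 10 min at room temperature.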

HEK293 = experiment: as above; details: Five cell lines viability, CellTiter-Glo ATP luminescence, 48-72 h; max response: hits give low values
In short: as §1

HaCat = experiment: as above; details: Five cell lines viability, CellTiter-Glo ATP luminescence, 48-72 h; max response: hits give low values
In short: as §1

KB-3-1 = experiment: as above; details: Five cell lines viability, CellTiter-Glo ATP luminescence, 48-72 h; max response: hits give low values
In short: as §1

NIH3T3 [1] = experiment: as above; details: Five cell lines viability, CellTiter-Glo ATP luminescence, 48-72 h; max response: hits give low values
In short: as §1

NIH3T3 [2] = experiment: qHTS assay to identify novel small-molecules to repurpose for Merkel cell carcinoma treatment (AID 1296009); details: MCC and control cell lines, CellTiter-Glo viability, 72 h; at 44.8 µM (top of the series) unless noted; also: nearly all actives have a fitted effect of over 60% in size
In short: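 Dose-response viability screen; 72 hr exposure at 37 degree celsius; CellTiter-Glo added, 10 min room temperature, luminescence read; RLUs scaled between no-cell and DMSO wells.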

C33A = experiment: Primary qHTS to identify gynecologic anti-cancer compounds using libraries of approved drugs and bioactive compounds (AID 1345084); details: Gynecologic cancer cell panel viability, ATPlite luminescence, 48 h; series mostly up to 57.5 µM; also: % is scaled to controls: 0 for no effect and ±100 for the full control effect; nearly all actives have a fitted effect of over 55% in size
In short: (§2)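 Cells, 1,000 per well, plated 16 h, then exposed 48 h at 37 C to compounds. Viability by ATPlite luminescence after 15 min at room temperature.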

CAOV3 = experiment: as above; details: Gynecologic cancer cell panel viability, ATPlite luminescence, 48 h; series mostly up to 57.5 µM
In short: as §2

CASKI = experiment: as above; details: Gynecologic cancer cell panel viability, ATPlite luminescence, 48 h; series mostly up to 57.5 µM
In short: as §2

Es-2 = experiment: as above; details: Gynecologic cancer cell panel viability, ATPlite luminescence, 48 h; series mostly up to 57.5 µM
In short: as §2

HeLa = experiment: as above; details: Gynecologic cancer cell panel viability, ATPlite luminescence, 48 h; series mostly up to 57.5 µM
In short: as §2

Hek293T = experiment: as above; details: Gynecologic cancer cell panel viability, ATPlite luminescence, 48 h, control line for the selectivity index; series mostly up to 57.5 µM
In short: as §2

JEG-3 = experiment: as above; details: Gynecologic cancer cell panel viability, ATPlite luminescence, 48 h; series mostly up to 57.5 µM
In short: as §2

OV90 = experiment: as above; details: Gynecologic cancer cell panel viability, ATPlite luminescence, 48 h; series mostly up to 57.5 µM
In short: as §2

COc1cc(/C=C/C(=O)O[C@H]2[C@H](O)[C@@H](CO)O[C@@]2(CO)O[C@H]2O[C@H](CO)[C@@H](O)[C@H](O)[C@H]2O)cc(OC)c1O
inactive: outcome (CRL-7250) | max response (HEK293) -9.27% | max response (HaCat) -10.1% | max response (KB-3-1) 3.15% | outcome (NIH3T3 [1]) | outcome (NIH3T3 [2]) inactive [at 17.4 µM] | Potency (C33A) | Potency (CAOV3) | outcome (CASKI) | Potency (Es-2) | Potency (HeLa) | Potency (Hek293T) | Potency (JEG-3) | Potency (OV90)

CC(C)(OC1OC(CO)C(O)C(O)C1O)C1CCC(O)(CO)C2CC(=O)C(C)(O)C2C1 (stereo not drawn)
inactive: outcome (CRL-7250) | max response (HEK293) -8.37% | max response (HaCat) 0.066% | max response (KB-3-1) 2.59% | outcome (NIH3T3 [1]) | outcome (NIH3T3 [2]) inactive [at 17.4 µM] | Potency (C33A) | Potency (CAOV3) | outcome (CASKI) | Potency (Es-2) | Potency (HeLa) | Potency (Hek293T) | Potency (JEG-3) | Potency (OV90)

C=CC1(C)C=C2CC[C@H]3[C@@](C)(C(=O)O)CCC[C@]3(C)C2CC1 (stereo partly drawn)
inactive: max response (CRL-7250) -9.61% | max response (HEK293) 2.61% | max response (HaCat) 3.4% | max response (KB-3-1) 5.04% | outcome (NIH3T3 [1]) | outcome (NIH3T3 [2]) | Potency (C33A) | Potency (CAOV3) | outcome (CASKI) | Potency (Es-2) | Potency (HeLa) | Potency (Hek293T) | Potency (JEG-3) | Potency (OV90)

CN1CCN(c2nc(-c3ccc(C(=O)NC4(C(=O)NCC#N)CCCCC4)cc3)cs2)CC1
inactive: max response (CRL-7250) 2.74% | max response (HEK293) -8.37% | max response (HaCat) 1.43% | max response (KB-3-1) -9.9% | outcome (NIH3T3 [1]) | outcome (NIH3T3 [2]) | Potency (C33A) | Potency (CAOV3) | outcome (CASKI) | Potency (Es-2) | Potency (HeLa) | Potency (Hek293T) | Potency (JEG-3) | Potency (OV90)

CCOC(=O)c1ccc(NC2CCCCC2)c(N)c1
inactive: outcome (CRL-7250) | max response (HEK293) -10.7% | max response (HaCat) -10.7% | max response (KB-3-1) -6.34% | outcome (NIH3T3 [1]) | outcome (NIH3T3 [2]) | Potency (C33A) | Potency (CAOV3) | outcome (CASKI) | Potency (Es-2) | Potency (HeLa) | Potency (Hek293T) | Potency (JEG-3) | Potency (OV90)

CC(C)=C1CC2C(CCC2(C)O)C(C)(O)CC1=O (stereo not drawn)
inactive: outcome (CRL-7250) | max response (HEK293) -3.11% | max response (HaCat) -16.7% | outcome (KB-3-1) | outcome (NIH3T3 [1]) | outcome (NIH3T3 [2]) | Potency (C33A) | Potency (CAOV3) | outcome (CASKI) | Potency (Es-2) | Potency (HeLa) | Potency (Hek293T) | Potency (JEG-3) | Potency (OV90)

C=C1CC23CC1CCC2C12OC(=O)C(C)(C(O)C(O)C1O)C2C3C(=O)O (stereo not drawn)
inactive: max response (CRL-7250) -6.36% | max response (HEK293) -2% | max response (HaCat) 2.72% | outcome (KB-3-1) | outcome (NIH3T3 [1]) | outcome (NIH3T3 [2]) | Potency (C33A) | Potency (CAOV3) | outcome (CASKI) | Potency (Es-2) | Potency (HeLa) | Potency (Hek293T) | Potency (JEG-3) | Potency (OV90)

CNc1nc(Cc2ccccc2)nc2c1CCNC[C@@H]2C
inactive: max response (CRL-7250) -3.14% | max response (HEK293) -0.288% | max response (HaCat) -17.6% | max response (KB-3-1) -9.65% | outcome (NIH3T3 [1]) | outcome (NIH3T3 [2]) | Potency (C33A) | Potency (CAOV3) | outcome (CASKI) | Potency (Es-2) | Potency (HeLa) | Potency (Hek293T) | Potency (JEG-3) | Potency (OV90)

C=C1CCC2[C@@](C)(C(=O)O)CCC[C@@]2(C)[C@@H]1CCc1ccoc1 (stereo partly drawn)
inactive: max response (CRL-7250) -7.76% | max response (HEK293) -0.447% | max response (HaCat) -0.12% | max response (KB-3-1) -3.34% | outcome (NIH3T3 [1]) | outcome (NIH3T3 [2]) | Potency (C33A) | Potency (CAOV3) | outcome (CASKI) | Potency (Es-2) | Potency (HeLa) | Potency (Hek293T) | Potency (JEG-3) | Potency (OV90)

CO[C@@H]1[C@]2(O)C(=O)N3/C=C\C(C)(C)c4[nH]c5ccccc5c4/C=C\3C(=O)N2[C@]23[C@H](CO)C(C)(C)N2c2ccccc2[C@]13O
inactive: max response (CRL-7250) 1.93% | max response (HEK293) 0.736% | max response (HaCat) -14.4% | max response (KB-3-1) 7.79% | outcome (NIH3T3 [1]) | outcome (NIH3T3 [2]) inactive [at 17.4 µM] | Potency (C33A) | Potency (CAOV3) | outcome (CASKI) | Potency (Es-2) | Potency (HeLa) | Potency (Hek293T) | Potency (JEG-3) | Potency (OV90)

NC(N)=NCCC[C@H](NC(=O)c1sccc1NS(=O)(=O)c1cccc2nsnc12)C(=O)O
inactive: outcome (CRL-7250) | max response (HEK293) -1.44% | max response (HaCat) -1.15% | outcome (KB-3-1) | outcome (NIH3T3 [1]) | outcome (NIH3T3 [2]) | Potency (C33A) | Potency (CAOV3) | outcome (CASKI) | Potency (Es-2) | Potency (HeLa) | Potency (Hek293T) | Potency (JEG-3) | Potency (OV90)

C/C=C(\C)C(=O)OC[C@H]1O[C@@H](O[C@H]2[C@@H](O[C@H]3O[C@H](COC(=O)/C(C)=C/C)[C@@H](O)[C@H](O)[C@H]3O[C@@H]3O[C@H](COC(=O)/C(C)=C/C)[C@@H](O)[C@H](OC(=O)/C(C)=C/C)[C@H]3O)O[C@H](COC(=O)/C(C)=C/C)[C@@H](O)[C@@H]2O)[C@H](O)[C@@H](O)[C@@H]1O
inactive: max response (CRL-7250) -1.79% | max response (HEK293) -2.95% | max response (HaCat) -1.65% | max response (KB-3-1) 7.25% | outcome (NIH3T3 [1]) | outcome (NIH3T3 [2]) inactive [at 9.27 µM] | activity change, negative = cytotoxicity (C33A) -2.71% [at 11.6 µM] | activity change, negative = cytotoxicity (CAOV3) -1.73% [at 11.6 µM] | activity change, negative = cytotoxicity (CASKI) 3.51% [at 11.6 µM] | activity change, negative = cytotoxicity (Es-2) 2.21% [at 11.6 µM] | activity change, negative = cytotoxicity (HeLa) -5.02% [at 11.6 µM] | activity change, negative = cytotoxicity (Hek293T) -12.9% [at 11.6 µM] | activity change, negative = cytotoxicity (JEG-3) -4.46% [at 11.6 µM] | activity change, negative = cytotoxicity (OV90) -7.83% [at 11.6 µM]
